Assay outcomes deposited in PubChem by National Center for Advancing Translational Sciences (NCATS).
HT1080 IDH1KD tx = kills HT-1080 cells with IDH1 knockdown; HT-1080 IDH1 knockdown viability, ATP luminescence, 48 h; Potency, µM (highest dose often 46.1 µM), for inactives: top-dose activity, negative = toxicity, actives largely listed as cytotoxic; 360,000 tested, 2% active; AID 686971;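 note: 0% = DMSO wells and -100% = cell-free medium wells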
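IDH1KD HT-1080 cells, 750/well, RPMI + 5% FBS; compound pinned after 2 h settling; 48 h, 37 °C; CellTiter-Glo luminescence; % activity normalised to DMSO and no-cell wells; curves fitted, classed by r2 and efficacy.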
HT1080-NT tox = kills 2HG-producing HT-1080-NT fibrosarcoma cells. 360,000 tested, 1.6% active. AID 686970. HT-1080-NT fibrosarcoma viability, CellTiter-Glo ATP luminescence, 48 h. Potency, µM (series often up to 46.1 µM), inactives show at the highest dose activity, negative = less viability, hits mostly cytotoxic;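 note: NT is the 2HG producing partner of a matched IDH1 knockdown line; 0% = DMSO-treated cells and -100% = media-only wells without cells; nearly all actives have a fitted effect of over 55% in size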
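HT-1080-NT fibrosarcoma cells (2HG-overproducing), 750 cells/well in RPMI with 5% FBS, dosed after 2 h and incubated 48 h at 37C. CellTiter-Glo luminescence normalized to DMSO and no-cell wells; concentration-response curves fitted and classed.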
TGFb inhibitor = TGF-b pathway inhibition; Potency, µM (top dose mostly 46.1 µM), without a hit: at the highest dose activity, negative = inhibition, most hits filed as inhibitors; HepG2 CAGA-GFP TGF-b/SMAD3 reporter, GFP fluorescence, 18 h; TGF-beta stimulated, 500 pg/mL final; AID 588855; 410,000 tested, 1.2% active; note: % is set by controls: 0 for no effect and ±100 for the full control effect; nearly all actives have a fitted effect of over 65% in size
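HEPG2 CAGA-GFP reporter cells (1000/well, DMEM with 1% FBS) received compounds, then recombinant TGF-beta at 500 pg/mL final for 18 hours at 37 degrees C. Per-cell GFP summed per well was normalised to unstimulated and stimulated DMSO controls before curve fitting.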
TDP1 cell noCPT = qHTS for Inhibitors of human tyrosyl-DNA phosphodiesterase 1 (TDP1): qHTS in cells in absence of CPT; DT40 Tdp1-/- hTDP1 cells, no CPT, ATP luminescence, 48 h; 420,000 tested, 15% active; Potency, µM (series often up to 46.2 µM), without a hit: at the top dose activity change, negative = growth inhibition, most hits filed as inhibitors; AID 686978, 2013; note: % is set by controls: 0 for no effect and ±100 for the full control effect; nearly all actives have a fitted effect of over 55% in size
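Growth kinetics read by CellTiter-Glo luminescence after ≥48 hr at 37 °C. Cells: DT40 Tdp1-/- stably carrying human TDP1, 400 per well, compound exposure in the absence of CPT (DMSO vehicle).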
TDP1 cell CPT = DT40-hTDP1 cell growth loss with CPT. chicken DT40 Tdp1-/-;hTDP1 cells + 20 nM CPT, ATP luminescence, 48 h. Potency, µM (top dose mostly 46.2 µM), inactives show at the top dose activity change, negative = growth inhibition, actives largely listed as inhibitors. 420,000 tested, 12% active. AID 686979; note: % is set by controls: 0 for no effect and ±100 for the full control effect; nearly all actives have a fitted effect of over 55% in size
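Chicken DT40 Tdp1-/- cells complemented with human TDP1, 400 cells/well, exposed to compounds plus 20 nM camptothecin for at least 48 h at 37 C; viability read as ATP content by CellTiter-Glo luminescence.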
HepG2 tox = kills HepG2 cells in TGF-b inhibitor counter-screen; 410,000 tested, 0.76% active; HepG2 CAGA-GFP viability, ATP luminescence, 18 h; Potency, µM (series often up to 46.1 µM), for inactives: at the highest dose activity change, negative = cytotoxicity, most hits filed as cytotoxic; AID 588856
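HepG2 CAGA-GFP cells (1000/well, DMEM with 1% FBS) received compound, then TGF-beta at 500 pg/mL final, and were incubated 18 hours at 37 degrees C. Viability was read by CellTiter-Glo luminescence. Media-only wells were set as complete cell-killing and DMSO as no toxicity.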
* marks the source's active call; other numbers are inactive results; ? = inconclusive; · = not tested or not shown; [ ] = another dose, or the depositor's remark. Most compounds without a hit are left out; they make up all but 17% or so of the library. Calls come from the whole dose curve; as a rule, active = well fitted curve in the direction sought with a large enough effect; inconclusive = small, poorly fitted or top-dose-only effect, or another doubt; inactive = no such curve, though single readings can be large; an effect the other way counts as inactive or inconclusive. Potency is the fitted concentration of half-maximal effect.

SMILES	HT1080 IDH1KD tx	HT1080-NT tox	TGFb inhibitor	TDP1 cell noCPT	TDP1 cell CPT	HepG2 tox
O=C(COc1ccc(Cl)cc1Br)Nc1ccncc1	-17%	-14%	?	10µM*	?	10%
CCOc1ccccc1NC(=O)Cn1ncc2c([nH]c3ccccc32)c1=O	·	·	-1%	-25%	-18%	2%
CN(c1ccccc1)S(=O)(=O)c1cccc(NC(=O)C2=NN(c3ccccc3)C(=O)CC2)c1	-16%	-13%	?	13µM*	?	-14%
COCCCn1c2nc3ccccc3nc2c2c(=O)n(-c3ccccc3OC)cnc21	-4%[9.24 µM]	-1%	-18%	-29%	?	-3%
CCCCSc1nnc2n(-c3cccc(C)c3)c(=O)c3c4c(sc3n12)CCCC4	·	·	-1%	16µM*	?	0%
Cc1cccc(OCCc2c(C)[nH]c(=S)[nH]c2=O)c1	?	?	-26%	16µM*	?	-23%
COC(=O)c1cc(NC(=O)CC(=O)c2cccc(N)c2)cc(C(=O)OC)c1	21µM*	?	-11%	-5%	5%	2%
NC(=O)NS(=O)(=O)Oc1ccccc1	7%	0%	-6%	-9%	4%	3%
COc1ccc(-c2csc(NC(=O)CN3C(=O)C4CC=CCC4C3=O)n2)cc1 (centres undefined)	-30%	-21%	-1%	?	?	-5%
COC(=O)c1sc(N)c(C(=O)OC)c1COC(=O)[C@@H](NS(=O)(=O)c1cccc(Cl)c1)C(C)C	-29%	?	-15%	18µM*	?	-3%
COc1ccc(-c2nn(C)c(=O)c3ccccc23)cc1NC(=O)COc1ccc(C)cc1	-14%	-5%	0%	18µM*	23µM*	2%
O=C(NC1C2CCCC1CN(C1CC1)C2)c1ccc(Cl)cc1 (centres undefined)	11%	15%	1%	29µM*	?	-1%
Oc1c(N=Nc2ccc(F)cc2)ccc2ccccc12	-15%	-27%	?	15µM*	9.2µM*	-26%
CCC(=O)N1CCc2cc(S(=O)(=O)NCCC(=O)Nc3ccc(OC)cc3)ccc21	10%	2%	9%	-14%	-2%	10%
CSc1ncnc2c1ncn2CCCNCc1ccccn1	18%	6%	11%	1%	4%	7%
COc1cccc(CNC(=O)CSc2ncc3c(n2)-c2cc(Cl)ccc2N(C)S3(=O)=O)c1	·	·	1%	?	21µM*	-6%
Cc1cccc(NC(=O)Cn2c(O)c(N=NC(N)=S)c3ccccc32)c1	?	?	?	15µM*	23µM*	-28%
CCn1c(SCC(=O)Nc2nccs2)nnc1-c1ccc(S(=O)(=O)N2CCCCCC2)cc1	-9%	-19%	10%	18µM*	16µM*	-3%
CCOC(=O)c1cc(-c2ccc(F)cc2)n(CCC(=O)Nc2ccccc2OC)c1C	·	·	?	21µM*	?	-31%
Cc1cccc(C)c1OCc1cc(C(=O)N2CCN(c3ccccc3)CC2C)no1 (centres undefined)	?	-25%	?	-53%	-54%	-7%
COc1cccc2sc(=NC(=O)CS(=O)(=O)c3ccc(F)cc3)n(C)c12	-2%	6%	?	12µM*	?	2%
CCOc1ccc(N(CC)C(=O)c2cc3c(s2)-c2ccccc2OC3)cc1	·	·	?	?	?	-32%
CC(C)Nc1cc(C(C)(C)C)nc2c(-c3ccccc3)cnn12	?	?	?	?	-14%	-24%
COc1ccc(OC)c(C(=O)CSc2ncc3c(n2)-c2ccccc2N(Cc2ccccc2C)S3(=O)=O)c1	·	·	4%	?	18µM*	-1%
COC(=O)c1ccc(-c2c(-c3ccccc3)ncc3cc(F)ccc23)cc1	-14%	0%	-11%	26µM*	13µM*	-10%
SMILES	HT1080 IDH1KD tx	HT1080-NT tox	TGFb inhibitor	TDP1 cell noCPT	TDP1 cell CPT	HepG2 tox
Cc1cccc(N2CN(S(=O)(=O)c3cccc([N+](=O)[O-])c3)c3nc4ccccc4nc32)c1	28%	8%	-10%	-15%	-1%	-16%
COc1cccc(C(=O)NC(=O)Nc2ccc(-n3nc(C(F)(F)F)cc3C(F)(F)F)cc2)c1	·	·	-8%	-13%	-15%	-22%
Cc1ccccc1C(=O)NNC(=S)NC(=O)c1ccc(Cl)cc1Cl	0%	?	?	?	?	-16%
Clc1ccc(Nc2nc(NCc3ccco3)nc3nccnc23)cc1	·	·	0%	-9%	-3%	5%
CCCn1c2ccccc2c2cnn(CC(=O)N3CCC(C)CC3)c(=O)c21	·	·	?	?	?	3%
Cc1nn(C)c(C(=O)Sc2cccc(Cl)c2)c1[N+](=O)[O-]	-18%	-9%	-21%	2.9µM*	4.6µM*	-60%
C/C(=C\c1ccco1)C1C(C#N)=C(N)Oc2n[nH]c(-c3ccccc3)c21 (centres undefined)	0%	-3%	0%	-23%	-24%	-62%
O=C(Nc1cccc(Cl)c1)Nc1ccnc(-c2cccnc2)n1	-9%	-17%	?	21µM*	?	-9%
N#Cc1c(-n2ncnc2-c2ccccc2Cl)sc2c1CCCCC2	·	·	1%	-27%	-3%	-12%
CC1CCCN(C(=O)N2c3ccccc3Sc3ccccc32)C1 (centres undefined)	10µM*	?	4%	13µM*	?	-14%
CC(C)(C)C1CCc2c(sc(NC(=O)c3ccccc3F)c2C(=O)NCc2ccco2)C1 (centres undefined)	·	·	22%	-6%	-1%	-4%
COc1ccc(OCC(=O)Nc2ccc3c(c2)nc(CCN2CCCCC2)n3C)cc1	11%	1%	-3%	17%	-31%	-6%
CC1(C(=O)NS(=O)(=O)c2ccccc2C(F)(F)F)CCN1C(=O)COc1ccc(Cl)cc1 (centres undefined)	12%	?	-11%	-10%	10%	-20%
Cc1cnc(C(=O)N2CCN(c3ccc(C(F)(F)F)cn3)CC2)cn1	0%	0%	2%	-16%	-1%	6%
